# An excerpt weighted towards active compounds, which were near 7% of everything screened.
# KLK7 zymogen act: activates the human kallikrein-7 zymogen; purified proKLK7, EDANS-DABCYL substrate fluorescence; 100% is mature enzyme control, 0% vehicle; activation, % at 7 µM; AID 652039; P49862; 0.9% of 370,000 active;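 active = activation above the mean of all tested compounds plus 3 SD, computed per campaign excluding outliers beyond control limits, cut at about 13% in these data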
# ADAM10 inh: ADAM10 inhibition, QFRET primary screen. O14672. recombinant ADAM10, EDANS/DABCYL FRET peptide cleavage, 3 h. inhibition, % at 7 µM. 0.62% of 370,000 active;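 active = inhibition above a per-campaign cutoff equal to the mean of compounds falling between control-based bounds plus 3 SD, cut at about 20% in these data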;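 note: 0% = DMSO wells while the 100% control is not disclosed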
# Target sequence (O14672 214-748 limits assumed): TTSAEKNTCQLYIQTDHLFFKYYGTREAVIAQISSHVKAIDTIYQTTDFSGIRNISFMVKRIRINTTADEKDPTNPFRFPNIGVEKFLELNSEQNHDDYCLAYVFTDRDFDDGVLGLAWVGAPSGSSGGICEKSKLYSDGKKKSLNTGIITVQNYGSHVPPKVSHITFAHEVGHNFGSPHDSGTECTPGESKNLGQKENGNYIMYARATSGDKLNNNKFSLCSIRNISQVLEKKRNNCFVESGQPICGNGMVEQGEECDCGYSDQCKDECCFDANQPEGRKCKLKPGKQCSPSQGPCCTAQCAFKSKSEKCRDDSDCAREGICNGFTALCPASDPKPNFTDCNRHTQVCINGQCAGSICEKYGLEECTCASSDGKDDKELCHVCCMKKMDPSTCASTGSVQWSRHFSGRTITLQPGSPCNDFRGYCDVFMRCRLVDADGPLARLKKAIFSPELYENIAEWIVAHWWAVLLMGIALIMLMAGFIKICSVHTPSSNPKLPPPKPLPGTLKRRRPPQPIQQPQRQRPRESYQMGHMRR
# ADAM17 inh: ADAM17 inhibition, QFRET primary screen; 0.83% of 370,000 active; AID 720648; inhibition, % at 6.95 µM; P78536; recombinant ADAM17, EDANS/DABCYL FRET peptide cleavage;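 active = inhibition above the mean of compounds lying between control limits plus 3 SD, set per campaign, cut at about 8.5% in these data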;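 note: 0% = DMSO-only wells as the low control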
# NR3A LBD binder: modulates the human NR3A ligand-binding domain. NR3A LBD differential scanning fluorimetry, Tm shift; 0% = protein alone, 100% = glycine-bound protein. Tm shift relative to glycine control, % at 25 µM. 2.5% of 340,000 active;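 active = melting temperature shift of at least 10% of the positive control shift, at one fixed dose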
# rCAG binder: binds r(CAG) RNA repeats; r(CAG) RNA repeat, TO-PRO-1 dye displacement fluorescence; inhibition, % at 3 µM; 1.3% of 370,000 active; AID 651821;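 active = inhibition above the plate cutoff, the mean of all test compounds on that plate plus 3 SD, cut at about 35% in these data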;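 note: 0% = DMSO alone and 100% = 100 µM mitoxantrone as full dye displacement; higher means more dye released from RNA so lower well fluorescence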
# AHR activator: activators of human aryl hydrocarbon receptor; P35869; AHR-responsive luciferase reporter cells, luminescence; activation, % at 5 µM; 2.5% of 320,000 active; in the data active = activation above about 47%;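 note: 0% = vehicle wells and 100% = reference agonist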
# ADAM10 confirm: confirmation of inhibitors of human ADAM10; shares compounds with ADAM10 inh; AID 743208; inhibition, % at 6.95 µM; 1% of 2,100 active; ADAM10 QFRET peptide cleavage, EDANS fluorescence;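 active = inhibition above about 20% chosen separately for each screening run, limit read from the data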;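 note: 0% = DMSO wells and 100% = marimastat wells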
# ADAM17 ctr: counter-screen for ADAM10 exosite inhibitors: inhibitors of human ADAM17; 0.5% of 2,100 active; shares compounds with ADAM10 inh; ADAM17 QFRET peptide cleavage, EDANS fluorescence; inhibition, % at 6.95 µM;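 active = mean triplicate inhibition above the solvent-only control wells' mean plus 3 SD, cut at about 12% in these data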;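 note: 0% = DMSO wells and 100% = marimastat wells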
# ADAM10 counter: inhibits human ADAM10 in ADAM17 exosite counter-screen. shares compounds with ADAM17 inh. recombinant ADAM10, EDANS/DABCYL FRET peptide cleavage, 3 h. inhibition, % at 6.95 µM. 47% of 2,900 active. AID 743256;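 active = mean inhibition over the triplicate runs exceeds the activity threshold set in the earlier primary screen, cut at about 20% in these data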;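 note: 0% = DMSO wells and 100% = marimastat wells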
# ADAM17 confirm: confirmation of inhibitors of human ADAM17; shares compounds with ADAM17 inh; recombinant ADAM17, EDANS/DABCYL QFRET peptide cleavage; inhibition, % at 6.95 µM; 65% of 2,900 active; AID 743257;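 active = mean inhibition across replicates above the hit cutoff set in the primary screen, cut at about 8.5% in these data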;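 note: 0% = DMSO wells and 100% = marimastat wells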
# * hit, by the source's call; i = inactive; . = not tested or not shown.
SMILES,KLK7 zymogen act,ADAM10 inh,ADAM17 inh,NR3A LBD binder,rCAG binder,AHR activator,ADAM10 confirm,ADAM17 ctr,ADAM10 counter,ADAM17 confirm
Cc1cc(C)nc(NC(=S)N2CCN(c3ccc(Cl)c(Cl)c3)CC2)c1,.,5.2,-3.2,.,.,.,.,.,.,.
O=C(CSC1CC(=O)N(CC(c2ccccc2)c2ccccc2)C1=O)Nc1ccc(Cl)cc1 (centres undefined),-0.4,24.7*,16.3*,9.1,6.1,4.0,8.9,3.5,31.6*,19.9*
Cc1cccc(C)c1OC(=O)CN1C(=O)c2ccccc2C1=O,0.2,-1.6,-0.9,0.4,-3.1,1.8,.,.,.,.
C(=N\n1cnnc1)/c1ccc(OCc2cccc3ccccc23)cc1,0.0,23.5*,9.7*,-9.0,1.1,-4.3,-0.3,0.4,-0.1,3.6
Cc1cccc(-c2cccc3c4c([nH]c23)[C@@H]2C[C@H](N(C)C(=S)Nc3ccc(C#N)cc3)[C@H]([C@H](C)O)CN2CC4)c1,0.5,-31.4,-10.0,.,15.7,.,.,.,.,.
CCc1ccc(NC(=O)C2=CC(c3cccs3)=NS(=O)(=O)N2C)cc1,-0.1,29.4*,18.0*,-3.8,7.7,36.1,4.6,1.1,22.6*,12.6*
Cc1cc(-c2nc3ccccc3[nH]2)ccc1N,2.3,i,-175.8,-5.0,-1.2,10.7,.,.,.,.
Cc1ccc(-c2onc(C)c2C)cc1S(=O)(=O)N1CCOc2ccccc21,0.1,21.2*,14.4*,-0.7,6.9,2.8,6.0,2.2,7.9,5.8
O=S(=O)(c1cc2ccccc2s1)n1c(CN2CCOCC2)nc2ccccc21,0.2,-6.7,-5.5,.,0.4,.,.,.,.,.
CC(C)c1c(C(=O)N/N=C/c2cccc3ccccc23)nnn1-c1nonc1N,0.8,20.4*,10.0*,31.8*,6.3,11.5,12.5,6.0,26.8*,19.9*
CCCn1nc(NC(=O)c2ccccn2)c2cc3cc(C)ccc3nc21,-3.4,-30.5,-10.5,0.8,12.2,14.2,.,.,.,.
CCc1cccc2c(C(=O)CN3C(=O)NC(C)(c4cccc5ccccc45)C3=O)c[nH]c12 (centres undefined),-0.5,30.2*,9.6*,8.9,23.1,5.7,8.2,2.5,28.2*,16.3*
CCCc1ccc(C(O)c2ncc(-c3ccccc3F)[nH]2)cc1 (centres undefined),-0.2,15.7,9.2*,.,2.5,.,.,.,8.7,4.6
CN1CCO/C1=C(\C(Cl)=C(Cl)Cl)[N+](=O)[O-],0.3,-1.1,2.2,-3.3,-0.9,0.7,.,.,.,.
OC(c1cccc(Cl)c1)c1ncc(-c2cccc(C(F)(F)F)c2)[nH]1 (centres undefined),-0.3,29.3*,9.2*,.,2.3,.,1.6,0.6,23.3*,14.1*
CC1=NN(c2ccc(C)cc2)C(=O)/C1=C\C=C\c1ccccc1,-0.2,-4.7,-4.7,-10.1,5.3,0.8,.,.,.,.
Cc1cc(Nc2ccccc2Cl)nc(-c2ccccc2O)n1,-12.7,10.9,1.8,1.2,6.2,6.5,.,.,.,.
O=S(=O)(NCC(Nc1ccc(Cl)cc1)c1ccccc1)c1ccccc1 (centres undefined),0.9,53.0*,26.2*,23.5*,6.6,-0.2,10.5,3.4,45.9*,22.2*
COc1ccc2cc(C(N)=O)c(=Nc3ccc(C)cc3)oc2c1,-1.3,-461.7,-172.4,-0.3,-1.5,-1.1,.,.,.,.
O=C(COC(=O)c1cccc(S(=O)(=O)N2CCOCC2)c1)Nc1nc(-c2ccccc2Cl)cs1,0.3,37.1*,16.4*,-3.8,13.1,15.3,10.2,4.0,34.9*,17.5*
O=C(CCC(=O)Nc1ccc(Br)cc1)N/N=C/c1ccccc1O,-25.4,-16.9,-13.8,-14.4,8.1,14.7,.,.,.,.
OC(c1ccccc1)(c1nc(-c2ccccc2)cs1)C(F)(F)F (centres undefined),-0.3,22.6*,8.8*,.,1.2,.,7.9,1.5,32.7*,17.3*
Cc1ccc(-n2nnnc2SCC(=O)c2cc(C)n(-c3cc(C)on3)c2C)c(C)c1,-0.4,23.8*,14.9*,1.4,10.7,11.3,3.1,1.6,18.6,10.7*
COc1ccccc1NC(=O)CNC(c1ccccc1)c1ccccc1,0.0,29.1*,9.0*,0.2,-0.2,0.2,1.4,0.8,20.0*,10.9*
COc1cc(C(=O)c2ccccc2)c(OC)cc1C(=O)Nc1ccc(O)cc1,0.4,29.9*,14.8*,5.4,4.2,7.0,-1.2,0.5,0.1,2.9
SMILES,KLK7 zymogen act,ADAM10 inh,ADAM17 inh,NR3A LBD binder,rCAG binder,AHR activator,ADAM10 confirm,ADAM17 ctr,ADAM10 counter,ADAM17 confirm
O=C(NN=Cc1ccco1)c1cccnc1,-4.2,-9.2,1.6,.,1.2,.,.,.,.,.
CCCN1C2=C(C(=O)CC(C)(C)C2)C(c2ccc(F)cc2)C2=C1c1ccccc1C2=O (centres undefined),0.0,-3.0,-7.7,-9.8,-1.9,0.5,.,.,.,.
O=C(NCCN1CCC(n2c(=O)[nH]c3cc(Cl)ccc32)CC1)c1ccc(F)cc1,-0.1,-0.5,1.7,.,-0.7,.,.,.,.,.
Cc1ccc(N2C(=O)c3ccccc3C2=O)cc1,-0.7,4.2,1.0,-0.4,-0.6,44.6,.,.,.,.
Cc1c(Cl)cccc1Nc1nc(N)nc(CSc2nc3ccccc3s2)n1,-0.5,16.3,9.5*,11.3*,8.3,28.9,.,.,19.6,11.0*
COc1cc(OC)c(NC(=O)c2ccccc2F)cc1Cl,1.7,3.5,-0.7,-1.1,1.5,27.0,.,.,.,.
CCC1CO/C(=C(\C(Cl)=C(Cl)Cl)[N+](=O)[O-])N1 (centres undefined),0.0,33.0*,12.9*,-0.3,5.7,0.7,15.6,5.5,30.4*,17.3*
